Drawing on PubChem BioAssay (NCI), this text covers growth for 12 compounds.

“And” between values parts separate entries of the source, which are not always exact repeats. Equal values may be shown once. Compounds without any hit were thinned out: in the full panel of roughly 83,000, 20% have a hit.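 Note: values are percent growth. 100 is the growth of untreated cells, values between 100 and 0 indicate rising inhibition; between -100 and 0 indicates cell death.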 A number with no mark means an inactive call. The source made the active and inactive calls. Rule for the calls: active = growth percent below 10; inactive = the rest.

Among the test systems are RPMI-8226 leukemia; OVCAR-8 ovarian; OVCAR-5 ovarian; OVCAR-4 ovarian; SK-OV-3 ovarian; IGROV1 ovarian; OVCAR-3 ovarian; HS 578T breast; NCI/ADR-RES ovarian.
What all share (test): NCI-60 one-dose screen, 48 h (100 = growth as untreated, 0 = no growth, -100 = all killed)
Common to all, as to details: 10 µM unless noted

With `CCN(CC)C(=S)SCCO`, the growth in the assay with RPMI-8226 leukemia is 99.5%; in the assay with OVCAR-8 ovarian it was 103%; in the assay with OVCAR-5 ovarian, 110%; with OVCAR-4 ovarian, 113%; in the assay with SK-OV-3 ovarian, 111%; in the assay on IGROV1 ovarian it was 107%. The growth with OVCAR-3 ovarian was 106%; in the assay with HS 578T breast, 103%; in the assay with NCI/ADR-RES ovarian, 102%.
With `COC(=O)c1nc(N)nc(C(=O)OC)c1C(=O)c1cccc2ccccc12`, the growth in the assay with RPMI-8226 leukemia was 109%; in the assay on OVCAR-8 ovarian, 117%; in the assay with OVCAR-5 ovarian it was 103%; with OVCAR-4 ovarian, 108%; in the assay on SK-OV-3 ovarian it was 121%; in the assay with IGROV1 ovarian, 117%. The growth is 132% in the assay with OVCAR-3 ovarian, 108% with HS 578T breast and 103% in the assay on NCI/ADR-RES ovarian.
Consider `OCCCc1ccccc1`, for which the growth was 117% in the assay with RPMI-8226 leukemia; 104% in the assay on OVCAR-8 ovarian; 97% in the assay on OVCAR-5 ovarian; 112% in the assay on OVCAR-4 ovarian; 97.6% in the assay with SK-OV-3 ovarian; 82.4% in the assay with IGROV1 ovarian. The growth in the assay with OVCAR-3 ovarian was 109%; in the assay with HS 578T breast, 106%; with NCI/ADR-RES ovarian it was 108%.
With `Nc1ccc(Cl)c(S(=O)(=O)O)c1`, the growth was 111% with RPMI-8226 leukemia; 93.3% in the assay with OVCAR-8 ovarian; 95.7% in the assay on OVCAR-5 ovarian; 106% with OVCAR-4 ovarian; 99.5% in the assay on SK-OV-3 ovarian; 102% in the assay with IGROV1 ovarian. Moreover, the values for the growth with OVCAR-3 ovarian, in the assay on HS 578T breast and with NCI/ADR-RES ovarian were 101%, 98.8% and 103%, respectively.
As for `COC(=O)c1nc(=S)[nH]c(C(=O)OC)c1C(=O)c1ccc(OC)cc1`, the growth in the assay on RPMI-8226 leukemia is 111%; in the assay with OVCAR-8 ovarian, 109%; in the assay on OVCAR-5 ovarian, 103%; with OVCAR-4 ovarian, 112%; in the assay on SK-OV-3 ovarian, 149%; in the assay with IGROV1 ovarian, 99.9%. For the same compound, the growth was 119% in the assay on OVCAR-3 ovarian, 76.1% in the assay with HS 578T breast and 99.8% with NCI/ADR-RES ovarian.
Take `Cc1cnc(N)s1`: the growth in the assay with RPMI-8226 leukemia is 95.9%; in the assay with OVCAR-8 ovarian, 92.8%; in the assay with OVCAR-5 ovarian, 90.7%; with OVCAR-4 ovarian, 103%; with SK-OV-3 ovarian, 89.7%; in the assay on IGROV1 ovarian, 103%. Moreover, the growth is 105% in the assay on OVCAR-3 ovarian and 89.4% with HS 578T breast.
As to `CCOC(=O)C(N)Cc1cc(I)c(O)c(I)c1` (configuration not stated), the growth in the assay with RPMI-8226 leukemia is 96.4% and 107%; in the assay on OVCAR-8 ovarian, 110% and 104%; in the assay with OVCAR-5 ovarian, 109% and 107%; in the assay with OVCAR-4 ovarian, 108% and 107%; with SK-OV-3 ovarian, 107% and 96.6%; with IGROV1 ovarian, 115% and 104%. Besides, the growth was 113% and 102% in the assay on OVCAR-3 ovarian; 107% in the assay with HS 578T breast; 98.8% and 101% in the assay with NCI/ADR-RES ovarian.
For the compound `C/C(CC(C)C)=N/NC(N)=S`, the growth was 73.7% with RPMI-8226 leukemia; 69% with OVCAR-8 ovarian; 114% with OVCAR-5 ovarian; 72.2% in the assay with OVCAR-4 ovarian; 105% with SK-OV-3 ovarian; 97.4% in the assay on IGROV1 ovarian. Moreover, the growth with OVCAR-3 ovarian is 48.1%; with HS 578T breast, 96.8%; in the assay with NCI/ADR-RES ovarian, 46.7%.
For the compound `O=C(O)/C=C/C=C/c1ccccc1`, the growth with RPMI-8226 leukemia was 112% and 99.7%; in the assay on OVCAR-8 ovarian it was 102% and 109%; in the assay with OVCAR-5 ovarian, 103% and 96.8%; in the assay with OVCAR-4 ovarian, 116% and 108%; in the assay on SK-OV-3 ovarian, 113% and 104%; in the assay on IGROV1 ovarian, 105% and 110%. Also, the growth with OVCAR-3 ovarian was 124% and 98.8%; in the assay on HS 578T breast, 109% and 108%; with NCI/ADR-RES ovarian, 111% and 102%.
Regarding `CNc1ccc(O)cc1`, the growth in the assay with RPMI-8226 leukemia was 102% and 87.4%; in the assay with OVCAR-8 ovarian, 96.7% and 106%; in the assay with OVCAR-5 ovarian it was 114% and 107%; with OVCAR-4 ovarian, 94.5% and 106%; in the assay with SK-OV-3 ovarian it was 105% and 108%; in the assay with IGROV1 ovarian, 135% and 119%. In addition, the growth in the assay on OVCAR-3 ovarian was 113% and 114%; in the assay with HS 578T breast it was 115% and 142%; with NCI/ADR-RES ovarian it was 114% and 102%.
As to `CC(C)(C)C1CCC(=NO)CC1` (configuration not stated), the growth in the assay with RPMI-8226 leukemia is 92.5%; in the assay on OVCAR-8 ovarian, 91.9%; with OVCAR-5 ovarian, 90.3%; in the assay with OVCAR-4 ovarian, 97.3%; with SK-OV-3 ovarian it was 101%; with IGROV1 ovarian, 99.5%. Also, the growth with OVCAR-3 ovarian was 104%; with HS 578T breast it was 102%; in the assay with NCI/ADR-RES ovarian, 103%.
On to `Cc1cc(-c2ccc(N=Nc3c(C)nn(-c4ccc(S(=O)(=O)O)cc4)c3O)c(C)c2)ccc1N=Nc1ccc(O)c(C(=O)O)c1`, for which the growth is 81.7% in the assay with RPMI-8226 leukemia; 95.7% in the assay on OVCAR-8 ovarian; 94.4% with OVCAR-5 ovarian; 106% with OVCAR-4 ovarian; 96.9% in the assay on SK-OV-3 ovarian; -9.24% (active) with IGROV1 ovarian. In addition, the growth with OVCAR-3 ovarian was 106%; in the assay on HS 578T breast, 91.8%; in the assay with NCI/ADR-RES ovarian, 104%.
